Assay results from the supplement of paper PMC12350171.
Structures can show the parent of a compound that is named as a salt. Values without a mark were called inactive.

What was measured:
Details in all cases: 20 µM
[1] = tested on: Salmonella enterica typhimurium; assay: growth AUC normalised to DMSO control (fraction of control); higher = less growth inhibition, active = hit call of the paper
Outline: (§1)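 Pathogens were passaged twice under anaerobic conditions, then inoculated into pre-reduced mGAM plates at a starting OD578 of 0.01, with compound at 20 μM and 1% DMSO, and sealed with breathable membranes. For Haemophilus parainfluenzae, the medium was supplemented with hemin and NAD. OD578 was read every hour for 24 h in three biological replicates. Growth-curve AUC was calculated by the trapezoidal rule up to the exponential-to-stationary transition and normalised to DMSO controls on the same plate.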

Shigella flexneri = assay: as above
Outline: as §1

Vibrio cholerae = assay: as above
Outline: as §1

[2] = tested on: Yersinia pseudotuberculosis; assay: as above
Outline: as §1

P. vulgatus RND KO = assay: growth AUC normalised to DMSO control (median) (fraction of control); higher = less growth inhibition, active = hit call of the paper
Outline: (§2)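 Anaerobic growth was tracked hourly at OD578 for 24 h in 96-well plates of mGAM seeded at OD578 0.01 with each approved-drug library compound at 20 μM and 1% DMSO. Strains had first been passaged twice overnight without oxygen. Three biological replicates were run. The reported median is the area under the curve, calculated by the trapezoidal rule on curves truncated at entry into stationary phase and normalised to vehicle wells on the same plate.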

P. vulgatus WT = assay: as above
Outline: as §2

[3] = tested on: S. enterica typhimurium WT; assay: as above
Outline: as §2

[4] = tested on: S. enterica typhimurium tolC KO; assay: as above
Outline: as §2
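Throughout, for growth AUC normalised to DMSO control (median): active when median AUC fell below 0.1.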

Row | Compound | growth AUC normalised to DMSO control [1] | growth AUC normalised to DMSO control (Shigella flexneri) | growth AUC normalised to DMSO control (Vibrio cholerae) | growth AUC normalised to DMSO control [2] | growth AUC normalised to DMSO control (P. vulgatus RND KO) | growth AUC normalised to DMSO control (P. vulgatus WT) | growth AUC normalised to DMSO control [3] | growth AUC normalised to DMSO control [4]
1 | C=C1C[C@H]2[C@@H]3C=C(C)C4=CC(=O)CC[C@]4(C)[C@H]3CC[C@]2(C)[C@@]1(OC(C)=O)C(C)=O [Melengestrol acetate] | 0.981 | 1.05 | 1.03 | 1.03 | 0.993 | 1.02 | 1.01 | 0.961
2 | CCCNC(C)C(=O)Nc1c(C)csc1C(=O)OC (stereo unspecified) [Articaine hydrochloride] | 0.949 | 1.03 | 1.08 | 1.03 | 1.04 | 1.06 | 1.01 | 0.997
3 | C[N+](C)(C)CCCCCC[N+](C)(C)C [Hexamethonium dibromide dihydrate] | 0.947 | 0.996 | 0.971 | 0.966 | 0.992 | 1 | 0.99 | 1.02
4 | C[C@]12CC[C@@H]3c4ccc(O)cc4C[C@@H](CCCCCCCCC[S+]([O-])CCCC(F)(F)C(F)(F)F)[C@H]3[C@@H]1CC[C@@H]2O (stereo partly specified) [Fulvestrant] | 1.01 | 1.09 | 1.01 | 0.994 | 1.05 | 1.02 | 1.02 | 0.998
5 | CN(C)CCOC(C)(c1ccccc1)c1ccccn1 (stereo unspecified) [Doxylamine succinate] | 0.982 | 1.01 | 1 | 0.996 | 0.981 | 0.993 | 0.986 | 0.999
6 | CC(C)NCC(O)c1ccc2ccccc2c1 (stereo unspecified) [Pronethalol hydrochloride] | 0.991 | 1 | 0.999 | 0.982 | 1 | 1.01 | 0.994 | 0.989
7 | CCN1CCN(C(=O)N[C@@H](C(=O)N[C@@H]2C(=O)N3C(C(=O)O)=C(CSc4nnnn4C)CS[C@H]23)c2ccc(O)cc2)C(=O)C1=O [Cefoperazone dihydrate] | 0.0254 (active) | 0.0208 (active) | 0.0794 (active) | 0.16 (active) | 0.00991 (active) | 0.00365 (active) | 0.144 | 0.00245 (active)
8 | Nc1nc(=S)c2ncn([C@@H]3O[C@H](CO)[C@@H](O)[C@H]3O)c2[nH]1 [Thioguanosine] | 0.828 (active) | 0.0952 (active) | 0.957 | 0.826 (active) | 1.03 | 1.06 | 0.849 | 0.779
9 | CCN1CCC[C@H]1CNC(=O)c1c(O)c(Cl)cc(Cl)c1OC [Raclopride] | 1 | 0.983 | 0.985 | 0.951 | 1.04 | 1.04 | 0.994 | 1
10 | CC(CN(C)C)C(C)(O)Cc1ccc(Cl)cc1 (stereo unspecified) [Clobutinol hydrochloride] | 0.999 | 0.98 | 0.987 | 0.993 | 0.999 | 1.03 | 1.01 | 0.994
11 | CC(C(O)c1ccc(O)cc1)N1CCC(Cc2ccccc2)CC1 (stereo unspecified) [Ifenprodil tartrate] | 1 | 1.05 | 1.03 | 1 | 1.03 | 1.02 | 1.01 | 1
12 | CCOc1ccccc1OCC1CNCCO1 (stereo unspecified) [Viloxazine hydrochloride] | 0.997 | 0.979 | 0.987 | 0.961 | 1 | 0.985 | 0.99 | 0.995
13 | CC(CN1c2ccccc2Sc2ccccc21)N(C)C (stereo unspecified) [Promethazine hydrochloride] | 0.983 | 1.03 | 0.961 | 0.957 | 0.718 | 0.682 | 1 | 0.98
14 | CCN(CC)C(C)CN1c2ccccc2Sc2ccccc21 (stereo unspecified) [Ethopropazine hydrochloride] | 0.972 | 0.999 | 0.918 | 0.995 | 0.272 | 0.246 | 0.993 | 0.951
15 | CC(CN(C)C)CN1c2ccccc2CCc2ccccc21 (stereo unspecified) [Trimipramine maleate salt] | 1 | 1.05 | 1.07 | 1.01 | 1.06 | 1.03 | 1.02 | 0.963
16 | COc1ccc2c(c1)C(=O)N(CCc1ccc(S(=O)(=O)NC(=O)NC3CCCCC3)cc1)C(=O)C2(C)C [Gliquidone] | 1 | 1.02 | 0.995 | 1 | 0.994 | 1.01 | 1.01 | 1
17 | CC1(C)S[C@@H]2[C@H](NC(=O)[C@H](C(=O)O)c3ccsc3)C(=O)N2[C@H]1C(=O)O [Ticarcillin sodium] | 0.00595 (active) | 0.178 (active) | 0.116 (active) | 0.0593 (active) | 0.00834 (active) | 0.0131 (active) | 0.00844 (active) | 0.0028 (active)
18 | CC12CC3CC(C)(C1)CC(N)(C3)C2 [Memantine hydrochloride] | 0.997 | 0.99 | 1.01 | 0.985 | 1.01 | 1.02 | 1.01 | 1
19 | Cc1cc2c(cc1S(N)(=O)=O)S(=O)(=O)CCC2 [Meticrane] | 1.01 | 0.996 | 1.01 | 1.01 | 1.03 | 1.01 | 1.02 | 1.01
20 | COc1ccc(-c2cc(=O)c3c(O)cc(O[C@@H]4O[C@H](CO[C@@H]5O[C@@H](C)[C@H](O)[C@@H](O)[C@H]5O)[C@@H](O)[C@H](O)[C@H]4O)cc3o2)cc1O [Diosmin] | 0.988 | 0.96 | 0.971 | 0.975 | 0.997 | 0.991 | 1 | 0.996
21 | C[N+]1(C)CCC(OC(=O)C(O)(c2ccccc2)C2CCCC2)C1 (stereo unspecified) [Glycopyrrolate bromide] | 1.02 | 1 | 1.01 | 1.01 | 1 | 0.984 | 1 | 0.993
22 | CNCCC=C1c2ccccc2C=Cc2ccccc21 [Norcyclobenzaprine] | 0.983 | 0.935 | 0.888 | 0.996 | 0.943 | 0.926 | 0.994 | 0.968
23 | CC(C)NC[C@@H](O)COc1ccc(CC(N)=O)cc1 [(R,+) Atenolol] | 1.01 | 1.06 | 1.07 | 1.02 | 1.04 | 1.01 | 1.02 | 0.986
24 | CC(C)C(=O)c1c(C(C)C)nn2ccccc12 [Ibudilast] | 1.01 | 1.01 | 1.05 | 0.994 | 0.949 | 0.956 | 1 | 0.33
25 | Cn1nnc2c(C(N)=O)ncn2c1=O [Temozolomide] | 0.981 | 0.963 | 0.992 | 0.996 | 0.989 | 0.988 | 0.967 | 1.01
26 | CC(C)(O/N=C(\C(=O)N[C@@H]1C(=O)N2C(C(=O)[O-])=C(C[n+]3ccccc3)CS[C@H]12)c1csc(N)n1)C(=O)O [Ceftazidime pentahydrate] | 0.016 (active) | 0.0524 (active) | 0.494 (active) | 0.186 (active) | 0.0283 (active) | 0.0233 (active) | 0.214 | 0.0609 (active)
27 | Cc1cccn2c(=O)c(-c3nnn[nH]3)cnc12 [Pemirolast potassium] | 0.968 | 0.946 | 0.921 | 0.964 | 0.998 | 1.01 | 0.993 | 0.995
